# A selection: hits, their analogues and other compounds. The true share with any hit is near 1.8%.
# RAD54 branch: RAD54 (human) branch migration inhibition. Q92698. RAD54 Holliday junction branch migration, FAM/BHQ fluorescence. inhibition, % at 10.4 µM. 360,000 tested, 0.14% active;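 active = mean normalized replicate activity at least 40 and at least half of replicates scoring 40 or more; inconclusive = only one of the two criteria met; inactive = mean below 40 and under half of replicates reaching 40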;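 also: inhibitors cause a drop in the FAM fluorescence signal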
# Target sequence (Q92698 whole entry, looked up): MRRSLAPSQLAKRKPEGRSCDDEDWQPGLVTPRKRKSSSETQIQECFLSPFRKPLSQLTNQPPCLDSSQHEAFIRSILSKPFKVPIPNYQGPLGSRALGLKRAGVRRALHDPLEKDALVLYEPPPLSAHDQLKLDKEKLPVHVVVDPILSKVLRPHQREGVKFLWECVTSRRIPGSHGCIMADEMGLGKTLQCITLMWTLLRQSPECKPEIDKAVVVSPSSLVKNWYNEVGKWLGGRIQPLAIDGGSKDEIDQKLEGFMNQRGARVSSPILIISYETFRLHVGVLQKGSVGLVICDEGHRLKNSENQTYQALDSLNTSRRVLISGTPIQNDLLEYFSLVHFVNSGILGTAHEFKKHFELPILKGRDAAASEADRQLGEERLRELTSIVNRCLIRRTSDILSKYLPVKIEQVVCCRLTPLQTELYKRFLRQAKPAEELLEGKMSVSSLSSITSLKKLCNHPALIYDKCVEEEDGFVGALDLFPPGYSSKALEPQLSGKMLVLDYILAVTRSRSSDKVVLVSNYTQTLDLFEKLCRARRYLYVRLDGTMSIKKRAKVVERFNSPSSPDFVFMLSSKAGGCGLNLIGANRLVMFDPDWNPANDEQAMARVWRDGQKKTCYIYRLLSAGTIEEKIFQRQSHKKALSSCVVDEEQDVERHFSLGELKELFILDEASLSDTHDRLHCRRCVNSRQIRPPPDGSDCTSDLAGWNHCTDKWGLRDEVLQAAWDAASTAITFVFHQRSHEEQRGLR
# RAD52 anneal inh: inhibitors of human RAD52 DNA annealing; P43351; recombinant RAD52 DNA annealing, FRET fluorescence; inhibition, % at 18.7 µM; 360,000 tested, 0.46% active; AID 651710;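 active = every replicate showing at least 50% inhibition; inconclusive = mean inhibition at least 50% but not in every replicate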
# CFTR F508del cor: CFTR F508del correction in bronchial cells; CFBE cells, YFP halide quenching; stimulated with forskolin plus potentiator P3; % fluorescence drop versus neutral controls; activity (quench increase), % at 7.58 µM; 350,000 tested, 0.36% active; AID 720511;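 active = mean added fluorescence quench of at least 8% versus neutral control, with both replicates also reaching 8%; inconclusive = only one of the mean or replicate conditions met; inactive = mean below 8% and not both replicates reaching 8%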;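 also: cells transiently co-express mutant CFTR-F508del with the halide-sensitive YFP; corrector assay measuring rescue of mutant channel to the surface after 24 h compound exposure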
# INS-1E GSIS act: primary screen for activators of insulin secretion dependent on glucose, INS-1E cells, GLuc reporter luminescence | activation, % at 16.6 µM | INS-1E GLuc reporter insulin secretion, 2-3 h | 370,000 tested, 0.61% active;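 active = lowest replicate activation of at least 40%, so every replicate reaches that level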
# LGR2 inh: inhibitors of bursicon-induced Drosophila LGR2 receptor cAMP signaling. AID 720647. 380,000 tested, 0.35% active. inhibition, % at 9.99 µM. HEK293 LGR2, CRE-luciferase, bursicon-stimulated, 4 h;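 active = drop in luminescence signal, shown as inhibition above about 50% in the replicate tests, limit read from the data, passing the limit was not always enough; inconclusive = probably only some replicates passing the limit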;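 also: agonist challenge used bursicon conditioned medium at about half maximal strength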
# EWS-Fli inh: EWS/Fli transcriptional activity inhibition; inhibition, % at 12.6 µM; 350,000 tested, 0.67% active; A673 NR0B1-luciferase reporter, viability-normalised;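 active = mean inhibition of at least 50% after viability correction, with every replicate also passing that limit; inconclusive = mean reaches 50% but only one of two replicates passes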;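 also: firefly luciferase signal divided by Alamar Blue viability fluorescence both relative to DMSO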
# Numbers stand for hits; i = inactive; ? = inconclusive; nt = not tested or not shown; ! = a repeat was not active.
SMILES,RAD54 branch,RAD52 anneal inh,CFTR F508del cor,INS-1E GSIS act,LGR2 inh,EWS-Fli inh
COc1ccc(-c2oc3ccc(-c4cc(OC)c(OC)c(OC)c4)cc3c2C#Cc2ccccn2)cc1,i,i,8.8,i,i,i
C=CCNc1nc(NCc2ccc(NC(C)=O)cc2)c2sc(-c3ccccc3)cc2n1,i,i,i,i,i,i
CC(=O)Oc1ccccc1/C=C/c1nc2ccccc2c(=O)o1,i,i,i,i,65.5,i
C[C@@H]1CN([C@H](C)CO)C(=O)c2cc(-c3cccc(F)c3)cnc2O[C@@H]1CN(C)C(=O)c1cccc(F)c1,i,i,i,i,i,i
Cc1ccc(-n2cc(-c3ccccc3)c3c(N4CCN(C)CC4)ncnc32)cc1,nt,i,i,i,i,i
C/C(=N\NC(=S)NC(C)C)c1ccccc1,nt,i,i,54,i,i
COCC(=O)NC[C@H]1[C@H](c2ccc(-c3ccccc3)cc2)[C@@H](CO)N1C(C)=O,i,i,i,i,i,i
O=C1C(Cl)=C(Nc2ccc(O)cc2)C(=O)c2ccccc21,nt,i,i,i,i,57
O=[N+]([O-])c1ccc(-n2nnnc2-c2ccccc2)c([N+](=O)[O-])c1,i,i,nt,nt,i,i
CC(C)CC#Cc1ccc2c(c1)O[C@@H](CN(C)Cc1cccc(F)c1)[C@H](C)CN([C@@H](C)CO)S2(=O)=O,i,i,i,95,i,i
COc1ccc(C(=O)Cc2ccc3c(c2)OCO3)c(O)c1,nt,nt,nt,41,i,nt
FC(F)(F)c1cc(-c2ccccc2)nc(-n2cc(Cl)cn2)n1,i,i,i,51,i,i
C[C@@H]1CN([C@H](C)CO)C(=O)c2cc(NS(=O)(=O)c3cn(C)cn3)ccc2O[C@@H]1CN(C)Cc1ccccc1,i,i,i,i,i,i
Cc1cccc(-c2ccc(C3[C@@H]4CN(Cc5cccc(F)c5)C[C@H]3N4)cc2)c1 (stereo partly drawn),nt,nt,i,70.3,i,i
COc1ccccc1-c1ccc2n(c1=O)C[C@H]1[C@H](CO)[C@@H](C(=O)NC3CCC3)N(C(C)=O)[C@@H]21,i,i,i,i,i,i
Clc1ccc(-c2ccnc(Oc3cc(Cl)ccc3Cl)n2)cc1,nt,nt,nt,85,i,nt
CN(c1ccccc1C(=O)Nc1ccc(S(=O)(=O)N2CCOCC2)cc1)S(=O)(=O)c1ccccc1,nt,nt,nt,i,i,i
Cc1ccc(NC(=O)COc2ccccc2[N+](=O)[O-])nc1,i,i,i,i,53.9,i
Cc1cccc(-n2c(SCC(N)=O)nnc2-c2ccccn2)c1C,i,nt,nt,nt,nt,nt
Cc1ccc(/C=N/NC(=O)Cn2nc(C)c([N+](=O)[O-])c2C)o1,nt,i,i,i,i,i
Cn1cccc1/C=C1\CCc2ccccc2C1=O,i,i,i,i,59.5,55.3
CNC(=O)COC(=O)c1ccccc1C(=O)c1ccc(Cl)c([N+](=O)[O-])c1,nt,i,i,i,102.4,i
O=S1(=O)c2ccc(Br)cc2N2CCC[C@@H]2CN1C1CC1,i,i,i,i,i,i
CCCN(C#N)c1nc(NCC)nc(NC(C)C)n1,i,nt,nt,nt,nt,nt
Fc1ccccc1-c1ccc(C2[C@@H]3CN(Cc4ccccc4)C[C@H]2N3)cc1 (stereo partly drawn),nt,nt,i,47.2!,i,i
SMILES,RAD54 branch,RAD52 anneal inh,CFTR F508del cor,INS-1E GSIS act,LGR2 inh,EWS-Fli inh
COC(=O)C1=C(C)N(Cc2cccc(C(F)(F)F)c2)C(=NCc2ccc3c(c2)OCO3)NC1c1ccccc1 (stereo not drawn),nt,i,i,nt,i,i
Cc1nc(NC(=O)c2cccc(-c3cc4ccccc4oc3=O)c2)ccc1Br,nt,nt,nt,73.1,i,nt
COc1cc(OC)c(C(=O)C=Cc2ccc(OC)c(OC)c2)c(OC)c1,i,i,i,i,i,i
C[C@@H](c1ccccc1)N1C[C@H]2CCCN2c2cc(Br)ccc2S1(=O)=O,i,i,i,i,i,63
Cc1onc(-c2c(Cl)cccc2Cl)c1C(O)c1ccc(F)cc1 (stereo not drawn),i,i,i,i,i,i
O=C1c2ccccc2C(=O)c2c1cccc2N1CCCC1,i,i,8.0,nt,nt,i
Cc1ccc(P(=O)(O)c2ccc(C)cc2)cc1,i,nt,nt,nt,nt,nt
c1ccc(-c2nc3ccccc3nc2-c2ccc(CN3CCC(c4nc5ccccc5[nH]4)CC3)cc2)cc1,nt,i,i,i,i,i
COc1ccc(-c2nn3c(-c4ccco4)nnc3s2)cc1OC,i,nt,nt,nt,nt,nt
O=C(O)C1CC(O)CN1S(=O)(=O)c1cccs1 (stereo not drawn),i,nt,nt,nt,nt,nt
N#CCc1nn2c3c(cnc2c1C#N)C(=O)CCC3,i,i,i,i,i,i
Cc1cccc(NC(=O)c2onc3c2CCCC3)n1,i,i,i,i,77,71
CC(C)C(=O)N1CCN(c2ccc(NC(=O)c3ccc([N+](=O)[O-])o3)cc2Cl)CC1,nt,i,i,i,i,61
CCOC(=O)c1ccccc1NC(=O)c1n[nH]c(=O)c2ccccc12,nt,nt,nt,82,i,nt
Cc1ccn(CC(C)C(=O)O)n1 (stereo not drawn),i,i,i,i,i,i
O=S1(=O)c2ccc(Br)cc2N2CCC[C@@H]2CN1Cc1ccc(Cl)cc1,i,i,i,i,i,i
Nn1c(C2CCCCC2)nc2ccccc2c1=O,i,i,i,50.3,i,i
O=C(NCc1ccncc1)c1cccc(S(=O)(=O)NCc2ccccc2)c1,i,i,i,i,i,i
Cc1ccc(NC(=O)Nc2nnc(CSCCOc3ccc(Cl)cc3)s2)cc1,nt,i,nt,nt,nt,i
CCc1cc2c(nc1CC)CCCN2S(=O)(=O)c1ccc(OC)cc1,nt,i,i,nt,i,72

# Screening results: PubChem, Broad Institute
